A selection: hits, their analogues and other compounds. The true share with any hit is near 2.1%.
IDE act: boosts human insulin-degrading enzyme activity in HEK cells; P14735; FAbeta-B cleavage, fluorescence polarization; 0% vehicle, 100% cell-free pure enzyme wells; activation, % at 5.96 µM; actives 0.073% (n = 340,000);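 active = activation above the mean of all tested compounds plus 3 SD, set per screening campaign, cut at about 17% in these data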
Mot1-301 SUMO: inhibitors of SUMOylation pathway: yeast Mot1-301 growth rescue; S. cerevisiae Mot1-301 growth rescue, ATP luminescence, 38.5C; percent above DMSO median, 100 means doubled; growth rescue, % at 18.8 µM; actives 1% (n = 320,000); AID 2716;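 active = every valid replicate shows activation above 250% relative to neutral control wells; inactive = the rest, any valid replicate at or below 250%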;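 note: OY570 slx delta 5 strain wells were the positive control but not used for scaling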
IDE inh: inhibitors of human insulin-degrading enzyme in cells; actives 0.41% (n = 320,000); HEK cells, FAbetaB cleavage, fluorescence polarization; inhibition, % at 5.59 µM; P14735; AID 434962;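 active = percent inhibition above the average of all tested compounds plus 3 SD, set per screening campaign, cut at about 16% in these data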;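 note: IDE supplied by intact live HEK cells; FP after avidin binding of uncleaved biotin substrate so inhibition keeps polarization high; 0% = DMSO wells and 100% = 60 µM reference IDE inhibitor Ii1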
LANA-H2A inh: blocks KSHV LANA binding to histone H2A/H2B | cell-free LANA-H2A/H2B peptide, fluorescence polarization | inhibition, % (concentration not given with the values) | actives 0.6% (n = 320,000); in the data active = inhibition mostly above about 10%, no sharp cut-off; inactive = mostly below about 6.7%
HDAC3 inh: inhibitors of human histone deacetylase 3. O15379. recombinant HDAC3, fluorogenic peptide/trypsin coupled, fluorescence. inhibition, % at 8.3 µM. actives 0.15% (n = 320,000). AID 2718; in the data active = inhibition above about 26%, passing the limit was not always enough; inconclusive = no clear call, values can overlap the other calls
Active calls of the source: *.

For COc1cc(/C=C/C(=O)O)ccc1O the results were IDE act 3, Mot1-301 SUMO 18, IDE inh -7, LANA-H2A inh -9 and HDAC3 inh -7.
Screening Cc1nn(Cc2ccc(F)cc2)c(C)c1NC(=O)c1cc(-c2ccco2)on1 returned IDE act 7, Mot1-301 SUMO 27, IDE inh 6, LANA-H2A inh 13* and HDAC3 inh 4.
`CNc1nnc(C(F)(F)F)s1` gave IDE act 6, Mot1-301 SUMO -12, IDE inh -1, LANA-H2A inh 16* and HDAC3 inh 1.
`Cn1c(-c2ccccc2)cnc1NCc1ccc(-c2ccccc2)cc1` gave IDE act 2, Mot1-301 SUMO 383*, IDE inh 0, LANA-H2A inh 3 and HDAC3 inh 11.
For COc1cc(N=c2c([N+](=O)[O-])nn(-c3ccc4c(c3)OCCO4)n2O)cc(OC)c1 the results were IDE act -2, Mot1-301 SUMO 274* and IDE inh -4.
O=C(CCc1nc(-c2ccccc2F)no1)Nc1ccc(Oc2ccccc2)cc1 was read as IDE act -4, Mot1-301 SUMO 7, IDE inh 7, LANA-H2A inh -3 and HDAC3 inh 27*.
Screening COc1cc(OC)c2c(c1O)OC(c1ccccc1)CC2=O (stereo not given) returned IDE act 5, Mot1-301 SUMO 696*, IDE inh -8, LANA-H2A inh -4 and HDAC3 inh 4.
`COCO/C=C(\NC(C)=O)c1ccccc1` gave IDE act 31*, Mot1-301 SUMO -11, IDE inh 2, LANA-H2A inh 4 and HDAC3 inh -8.
Screening Cc1ccc(NC(=O)c2cccc(NC3=NC4CS(=O)(=O)CC4S3)c2)cc1C (stereo not given) returned IDE act 0, Mot1-301 SUMO -2, IDE inh 3, LANA-H2A inh 24* and HDAC3 inh -4.
Screening Cn1c(SCC(=O)N2CCOCC2)nnc1-c1ccco1 returned IDE act -2, Mot1-301 SUMO 353*, IDE inh 3, LANA-H2A inh 0 and HDAC3 inh -2.
For CCOC(=O)N1CCN(C(=O)c2cc3cc(C)ccc3[nH]2)CC1 the results were IDE act 3, Mot1-301 SUMO -1, IDE inh -1, LANA-H2A inh 13* and HDAC3 inh -5.
`Cc1ccc(S(=O)(=O)/N=C/c2cc(Br)ccc2O)cc1` gave IDE act 23*, Mot1-301 SUMO -51, IDE inh 4, LANA-H2A inh 2 and HDAC3 inh 1.
`O=C1/C(=C/c2cccc([N+](=O)[O-])c2)Oc2cc(O)ccc21` gave IDE act 1, Mot1-301 SUMO -2, IDE inh 5, LANA-H2A inh 7 and HDAC3 inh 8.
`CC(C)(CN1CCc2ccccc2C1)NS(=O)(=O)c1ccc(Cl)cc1` gave IDE act -6, Mot1-301 SUMO 91, IDE inh -1, LANA-H2A inh 25* and HDAC3 inh -3.
`NS(=O)(=O)c1cc2c(cc1Cl)NC(CC1CCCC1)NS2(=O)=O` (stereo not given) gave IDE act 6, Mot1-301 SUMO 23, IDE inh 0, LANA-H2A inh -1 and HDAC3 inh 21.
Screening O=C1c2ccccc2C(=O)N1Cc1nc2ccccc2o1 returned IDE act 3, Mot1-301 SUMO -8, IDE inh -1, LANA-H2A inh 5 and HDAC3 inh 13.
`COc1ccc(CC(=O)Nc2ccc(OC)c(NC(=O)c3ccco3)c2)cc1` gave IDE act 3, Mot1-301 SUMO 24, IDE inh 2, LANA-H2A inh 31* and HDAC3 inh 3.
For Cc1ccccc1-c1nc(CN2CCC(C(=O)NCCCN3CC(C)CC(C)C3)CC2)c(C)o1 (stereo not given) the results were IDE act 0, Mot1-301 SUMO 559*, IDE inh -2, LANA-H2A inh -3 and HDAC3 inh -1.
For Cc1ccc(Cl)cc1NC(=O)CCS(=O)(=O)c1cccc2nonc12 the results were IDE act 5, Mot1-301 SUMO 17, IDE inh 6, LANA-H2A inh 4 and HDAC3 inh 4.
For CC(C)NC(=O)c1cc2c(C(F)(F)F)nn(C)c2s1 the results were IDE act -4, Mot1-301 SUMO 32, IDE inh 2, LANA-H2A inh 1 and HDAC3 inh 5.
CCC1CCCCN1C(=O)COc1ccc(N(C)S(=O)(=O)c2ccc(C)cc2)cc1 (stereo not given) was read as IDE act 4, Mot1-301 SUMO -4, IDE inh -5, LANA-H2A inh -2 and HDAC3 inh 4.
For CN(C)S(=O)(=O)c1ccc(C(=O)N2CCN=C2SCc2cccnc2)cc1 the results were IDE act -1, Mot1-301 SUMO -4, IDE inh 2, LANA-H2A inh -4 and HDAC3 inh -9.
Screening CCn1c(SCC(=O)NC2CCCCC2)nnc1C(CO)NC(=O)c1ccccc1 (stereo not given) returned IDE act 4, Mot1-301 SUMO -11, IDE inh 0, LANA-H2A inh 4 and HDAC3 inh -1.
Screening Oc1c(N=NC(=S)Nc2ccccc2F)c2ccccc2n1Cc1ccccc1Cl returned IDE act 3, Mot1-301 SUMO -16, IDE inh -3, LANA-H2A inh 3 and HDAC3 inh 10.
CCOc1ccc(NC(=O)CN(C)C(=O)c2cc(S(=O)(=O)N(C)C)ccc2N2CCCC2)cc1OCC was read as IDE act 3, Mot1-301 SUMO 7, IDE inh -4, LANA-H2A inh 2 and HDAC3 inh -9.
O=C(COC(=O)CCC(=O)c1cccs1)Nc1ccc(S(=O)(=O)N2CCOCC2)cc1 was read as IDE act 3, Mot1-301 SUMO -4, IDE inh 3, LANA-H2A inh 6 and HDAC3 inh 3.
`CC[C@]12c3[nH]c4ccccc4c3CCN1C(=O)C(CC(=O)NCc1cccc(C(F)(F)F)c1)C[C@@H]2C(=O)N1CCN(C(=O)c2ccco2)CC1` (stereo not given in full) gave IDE act 4, Mot1-301 SUMO -5, IDE inh -1, LANA-H2A inh inactive and HDAC3 inh 0.
O=C(NCCc1ccccc1)C(c1ccccc1F)N(C(=O)c1csnn1)C1CC1 (stereo not given) was read as IDE act 0, Mot1-301 SUMO 23, IDE inh -5, LANA-H2A inh -1 and HDAC3 inh 9.
CN(C)c1ccc(-c2cc([C@H]3[C@@H]4C=CCC[C@@]4(C)C(=O)N3Cc3ccccc3)ccc2F)cc1 was read as IDE act 0, Mot1-301 SUMO 1, IDE inh 2, LANA-H2A inh 14* and HDAC3 inh 0.
CC1CCN(S(=O)(=O)c2cc(C(=O)NC3(C)CCS(=O)(=O)C3)ccc2Br)CC1 (stereo not given) was read as IDE act 7, Mot1-301 SUMO 0, IDE inh -1, LANA-H2A inh 3 and HDAC3 inh 2.
For COc1cccc(N(CC(=O)Nc2ccccc2C(=O)N2CCCC2)S(C)(=O)=O)c1 the results were IDE act 2, Mot1-301 SUMO -12, IDE inh -4, LANA-H2A inh 7 and HDAC3 inh -2.
Screening NC[C@H](Cc1ccccc1)NCCCCC1CCCCC1 returned IDE act 6, Mot1-301 SUMO 99, IDE inh 4, LANA-H2A inh -2 and HDAC3 inh -1.
